From PubChem BioAssay
A selection: hits, their analogues and other compounds. The true share with any hit is near 4.2%.
FBA Mtb inh – inhibitors of M. tuberculosis fructose-bisphosphate aldolase; P9WQA3; purified M. tuberculosis FBA, fluorescence read-out; inhibition, % at 1 µM; 2.3% of 360,000 active; AID 588726; in the data active means inhibition above about 27%;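 further: 0% = vehicle and 100% = reference inhibitor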
Target sequence (P9WQA3 whole entry, looked up): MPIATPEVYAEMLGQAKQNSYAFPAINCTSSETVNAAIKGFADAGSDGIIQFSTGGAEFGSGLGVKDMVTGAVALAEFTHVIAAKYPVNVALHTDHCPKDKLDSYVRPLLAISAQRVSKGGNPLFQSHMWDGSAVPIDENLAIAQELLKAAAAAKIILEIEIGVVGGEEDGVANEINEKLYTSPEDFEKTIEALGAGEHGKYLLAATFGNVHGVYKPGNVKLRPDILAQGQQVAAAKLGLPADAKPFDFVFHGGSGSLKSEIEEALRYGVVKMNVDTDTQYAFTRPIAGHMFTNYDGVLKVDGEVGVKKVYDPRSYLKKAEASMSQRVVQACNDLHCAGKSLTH
RecA intein inh – blocks M. tuberculosis RecA intein splicing | cell-free RecA intein splicing, fluorescence | inhibition, % (concentration not given with the values) | 0.75% of 290,000 active | AID 2221; in the data active means inhibition above about 30%;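 further: 0% = vehicle wells and 100% = reference inhibitor control wells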
GDH-TPI counter-1 – inhibits GDH-TPI coupling enzymes, artifact for Mtb FBA screen; GDH-TPI coupled enzyme counterscreen, NADH absorbance; inhibition, % at 4.8 µM; 1.2% of 360,000 active;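 further: 0% = DMSO wells and 100% = wells lacking the enzyme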
CCHF vOTU inh – blocks the CCHF virus ovarian tumor domain protease; CCHFV vOTU protease, Pep-AMC fluorescence; inhibition, % at 11.5 µM; 0.55% of 370,000 active; AID 651958; further: 0% = vehicle wells with enzyme and 100% = no enzyme wells
Mtb FBA confirm – Mtb FBA inhibition, confirmed | shares compounds with FBA Mtb inh | purified M. tuberculosis FBA, fluorescence read-out | inhibition, % at 1 µM | 78% of 5,600 active; in the data active means inhibition above about 27%;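 further: 0% = vehicle wells and 100% = reference inhibitor wells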
GDH-TPI counter-2 – inhibits GDH-TPI coupling enzymes, flagging Mtb FBA hits; shares compounds with FBA Mtb inh; GDH-TPI coupled enzyme counterscreen, fluorescence; inhibition, % at 1 µM; 81% of 5,600 active; AID 652141; in the data active means inhibition above about 10%
GDH-TPI DR – GDH-TPI dose response counter-screen for Mtb FBA. shares compounds with FBA Mtb inh. GDH-TPI coupled enzyme assay, fluorescence, artifact counterscreen. IC50, µM. 79% of 170 active; call rule not given here
The depositor's hits bear a star; nt = no result given; + = active, no number. Unless noted, no stated cut-off is given here; in the data, active means inhibition above about 30%; inactive means the rest.

SMILES	FBA Mtb inh	RecA intein inh	GDH-TPI counter-1	CCHF vOTU inh	Mtb FBA confirm	GDH-TPI counter-2	others
COC(=O)C1CN(CCO)CCS(=O)(=O)N1Cc1cn(Cc2cccc(Cl)c2)nn1 (stereo not given)	nt	nt	nt	-7	nt	nt
CCOCCCNC(=O)C(NC(=O)CNC(C)=O)c1ccc(Cl)cc1 (stereo not given)	0	1	-6	1	nt	nt
Cc1[nH]n2c(=O)c3c(nc2c1-c1ccccc1)CCC3	28*	3	12	-3	131*	97*
CCOC(=O)C1=C(C)OC(N)=C(C#N)C1c1cc2c(cc1[N+](=O)[O-])OCO2 (stereo not given)	33*	-7	8	17	42*	26*
CC(C)CNc1oc(-c2ccco2)nc1C#N	72*	-1	7	-23	97*	80*
CCc1cc(=O)oc2c(C)c(OCC(=O)N3CCC(C(=O)O)CC3)ccc12	38*	2	15	-14	-7	-9
O=C1[C@H]2C[C@@]3(n4ccc5ccccc54)c4ccccc4N(S(=O)(=O)c4ccccc4)[C@H]3N2C(=O)CN1Cc1ccccc1	nt	nt	nt	16	nt	nt
COC(=O)/C=C/c1cc(F)ccc1S(=O)(=O)NC(C)(C)C	1	3	5	-1	nt	nt
COc1cc(C(=O)Nc2cc(S(C)(=O)=O)ccc2Cl)ccc1OCC(=O)N1CCOCC1	5	nt	7	5	nt	nt
O=C(Cc1ccc(Cl)cc1)Nc1cccc(-c2nnc(-c3ccco3)o2)c1	8	-1	20	-2	nt	nt
CC1(CCc2ccc3c(c2)OCO3)NC(=O)c2ccccc2N1 (stereo not given)	50*	-7	-4	-57	150*	114*
Cc1cccc(NS(=O)(=O)Cc2ccccc2)n1	66*	0	10	-12	66*	54*
Cc1c(C)c2c(OCC(=O)NCc3ccncc3)cc3c(c2oc1=O)CCC(C)(C)O3	31*	-1	8	-19	+	+
CC(=O)N1N=C(c2ccc(C)cc2)CC1c1ccco1 (stereo not given)	4	-2	5	26	nt	nt
N#Cc1nc(-c2ccccc2Cl)oc1N1CCOCC1	33*	3	29	-21	113*	92*
CCc1ccc(-c2cc(C)no2)cc1S(=O)(=O)Nc1ccc(C)cn1	31*	4	3	14	4	1
CCOc1ccc(C(=O)N/N=C/c2cc([N+](=O)[O-])cs2)cc1	-2	1	12	10	nt	nt
Cc1ccccc1-c1nc2cc(NC(=O)C3CC3)ccc2o1	107*	nt	16	-15	17	15*
COc1ccc(CCNc2oc(COc3ccc(Br)cc3)nc2C#N)cc1OC	2	10	-1	6	nt	nt
Oc1ccc(CN2CCCCC2)nc1-c1ccccc1	87*	-1	3	-18	16	0	GDH-TPI DR=5.3*
O=C(NNC(=O)c1ccc2ccccc2c1O)Nc1ccc(F)cc1	37*	-3	9	-44	+	174*
N#C/C(=C\c1cccn1S(=O)(=O)c1cccc([N+](=O)[O-])c1)S(=O)(=O)c1ccc(F)cc1	-1	nt	7	5	nt	nt
CCO[C@@H]1c2c(ccc3ccc(=O)oc23)OC(C)(C)[C@H]1O	56*	nt	17	-33	21	8	GDH-TPI DR=2.9*
Cc1nc(N(C)C)c2sc(=S)n(-c3ccccc3)c2n1	2	-1	10	-8	nt	nt
O=S(=O)(Nc1ccc2oc(-c3ccccc3)nc2c1)c1ccccc1	50*	11	4	5	141*	112*
SMILES	FBA Mtb inh	RecA intein inh	GDH-TPI counter-1	CCHF vOTU inh	Mtb FBA confirm	GDH-TPI counter-2	others
O=C1NC(=O)c2c(NC(=O)C3CCCO3)cccc21 (stereo not given)	36*	1	16	-20	97*	88*
Cc1ccc(C2=NOC3(CC(=O)N(c4ccc(C)cc4)C3=O)C2)cc1 (stereo not given)	29*	nt	28	-12	43*	38*
C=CCOC(=O)COc1ccc2c(C)c(C)c(=O)oc2c1C	58*	1	11	-11	32*	34*
Cc1ccccc1CC(=O)Nc1ccc2c(C)cc(=O)oc2c1	94*	-1	3	-40	7	7
CCS/C(N)=N/N=C/c1cc(C)ccc1O	2	-2	23	12	nt	nt
COCC(=O)N[C@@H]1c2cc(OC)c(OC)cc2C[C@H]1OCc1ccccc1	-2	nt	-4	-6	nt	nt
Cc1cc(=O)oc2cc(NC(=O)COc3cccc(C(F)(F)F)c3)ccc12	41*	nt	16	-38	71*	50*
CCCc1cc(N2CCN(C(=O)c3ccco3)CC2)n2c(nc3ccccc32)c1C#N	32*	-90	1	-55	100*	84*
CCCCc1nc(N2CCOCC2)c(C#N)c2c1COC(C)(C)C2	35*	7	6	-1	-3	-6
CC(NC(=O)Cn1cc(Br)c([N+](=O)[O-])n1)c1ccccc1 (stereo not given)	2	-2	6	0	nt	nt
Cc1ccc(-c2csc(NC(=O)CN3CC(C)OC(C)C3)n2)cc1 (stereo not given)	42*	-1	-2	1	88*	67*
O=C(Nc1ccon1)c1cnc2sccn2c1=O	28*	6	31*	-15	15	8	GDH-TPI DR=>10
O=C(Nc1ccc(-c2nc3cccnc3s2)cc1)c1ccco1	29*	-2	28	-12	10	-2	GDH-TPI DR=3.1*
Cc1nc(Cn2c3ccc(NC(=S)NC4CCCCC4)cc3c(=O)n2C)cs1	28*	nt	12	-39	73*	49*
COc1ccc(C(=O)NCCNc2nc3c(C)cccc3cc2C#N)cc1OC	29*	-29	-15	5	+	+
Oc1cc(Nc2ccccc2)cc2cccnc12	-2	nt	5	2	nt	nt
CCC(=O)N1CCN(c2nc(CC)nc3sc4c(c23)CCCC4)CC1	0	1	4	7	nt	nt
O=C(C[C@H]1C/C=C\CC[C@@H](Cc2ccc(F)cc2)C(=O)OC[C@H]2CCCN2C1=O)N[C@@H](CO)Cc1ccccc1	1	nt	-4	1	nt	nt
COCCn1nnnc1CN(Cc1ccco1)Cc1cc2cc3c(cc2[nH]c1=O)OCO3	48*	-12	22	-24	+	+
CC(C)Oc1ccc(S(=O)(=O)N2CCOCC2)cc1NC(=O)C1=COCCO1	-4	0	11	7	nt	nt
C=CCNC(=O)C(=O)NCC1CCCN1CC (stereo not given)	-1	-3	-7	-3	nt	nt
COc1ccc(S(=O)(=O)N2CCN(C(=O)C3CC(=O)N(c4ccccc4F)C3)CC2)cc1OC (stereo not given)	33*	nt	-1	-1	150*	94*
